FBPA Giardia inh: inhibitors of Giardia lamblia fructose-1,6-bisphosphate aldolase; purified Giardia FBPA; 290,000 tested, 0.71% active; AID 2451; Potency, µM (top dose mostly 59.6 µM), for inactives: at the highest dose activity, negative = inhibition, actives largely listed as inhibitors; A8B2U2; also: nearly all actives have a fitted effect of over 55% in size
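Giardia FBPA (40 nM reagent) was preincubated 10 min at RT with compound (up to 57.5 uM final), then substrate plus GAPDH/TPI/NAD/arsenate coupling system with diaphorase/resazurin was added; resorufin fluorescence (525/598 nm) was read after 20 min.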
LmPK inhibitor: LmPK (Leishmania mexicana) enzyme inhibition; Q27686; purified LmPK, Kinase-Glo ATP luminescence, 1 h; Potency, µM (doses to about 57.5 µM), for inactives: at the highest dose activity change, negative = inhibition, hits mostly inhibitors; 290,000 tested, 0.37% active
Target sequence (Q27686 whole entry, looked up): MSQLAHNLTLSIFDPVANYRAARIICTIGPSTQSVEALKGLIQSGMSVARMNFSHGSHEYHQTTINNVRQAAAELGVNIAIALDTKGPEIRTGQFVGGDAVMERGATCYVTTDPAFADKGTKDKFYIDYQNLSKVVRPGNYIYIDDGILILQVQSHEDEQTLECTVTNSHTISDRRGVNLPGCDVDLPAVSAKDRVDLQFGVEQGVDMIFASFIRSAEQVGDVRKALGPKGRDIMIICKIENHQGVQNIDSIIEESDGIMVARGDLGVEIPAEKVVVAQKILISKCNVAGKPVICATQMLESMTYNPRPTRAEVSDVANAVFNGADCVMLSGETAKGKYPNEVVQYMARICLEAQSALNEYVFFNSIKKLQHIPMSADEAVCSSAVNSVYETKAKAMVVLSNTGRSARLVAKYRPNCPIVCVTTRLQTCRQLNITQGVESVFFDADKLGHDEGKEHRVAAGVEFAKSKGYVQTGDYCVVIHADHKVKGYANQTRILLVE
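0.1 nM LmPK, 0.5 mM PEP, 0.1 mM ADP; 50 mM imidazole pH 7.2, 7 mM MgCl2, 50 mM KCl; 1 h RT. Kinase-Glo luminescence readout, normalized to no-enzyme (full inhibition) and uninhibited wells.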
Tb PYK inh: inhibitors of Trypanosoma brucei pyruvate kinase. Q57TT1. TbPYK enzyme, Kinase-Glo Plus ATP luminescence, 45 min. Potency, µM (doses to about 76.8 µM), without a hit: at the highest dose activity, negative = inhibition, most hits filed as inhibitors. 410,000 tested, 0.12% active. AID 624173; also: nearly all actives have a fitted effect of over 50% in size
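Quantitative HTS: titrated library compounds versus trypanosomal pyruvate kinase in TEA buffer (pH 7.2) containing KCl, MgCl2, BSA and Tween-20. Reactions were initiated with ADP, 130 uM final. Kinase-Glo Plus luminescence was read after 45 min at RT.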
RE007 growth inh: less growth of the S. pombe RE007 Vpr strain | 360,000 tested, 0.21% active | AID 651644 | S. pombe RE007 Vpr strain, BacTiter-Glo ATP luminescence, 24 h | Potency, µM (top dose mostly 92.2 µM), inactives show at the top dose activity change, negative = less growth, most hits filed as inhibitors; active = well fitted falling curve with a large enough effect; inconclusive = small, poorly fitted or top-dose-only effect; inactive = no such curve, though single readings can be large or run the other way; also: nearly all actives have a fitted effect of over 50% in size
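Fission yeast strain RE007, carrying one chromosomally integrated HIV-1 vpr copy, was seeded at OD 0.01 in PMG+AL medium with 23 nL pinned compound. After 24 h at 30 °C and 99% humidity, viability was read by BacTiter-Glo luminescence.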
AmpC inh detg: AmpC beta-lactamase inhibition with detergent present | P00811 | AmpC hydrolysis of nitrocefin, absorbance 480 nm, 0.01% Triton | Potency, µM (series often up to 114 µM), for the others: at the top dose activity change, negative = inhibition, usual class: inhibitors | 370,000 tested, 0.041% active | AID 485294;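 also: 0% = no-compound wells and -100% = no-enzyme wells; nearly all actives have a fitted effect of over 25% in size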
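AmpC (5.3 nM in the dispensed reagent) in 20 mM phosphate pH 7.0 with 0.01% (detergent screen) or 0.0001% Triton X-100 was preincubated with compounds for 15 min at room temperature. Nitrocefin was then added from an 800 uM solution, and hydrolysis was followed at 480 nm.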
AmpC inh no detg: blocks E. coli AmpC beta-lactamase in detergent-free assay; AmpC nitrocefin hydrolysis, absorbance 480 nm, 0.0001% Triton; Potency, µM (highest dose often 57.1 µM), inactives show top-dose activity change, negative = inhibition, most hits filed as inhibitors; 330,000 tested, 0.52% active; AID 485341;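 also: plate controls were no compound for no effect and no enzyme for full effect; nearly all actives have a fitted effect of over 20% in size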
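AmpC (5.3 nM in the dispensed reagent) in 20 mM phosphate pH 7.0 with 0.01% (detergent screen) or 0.0001% Triton X-100 was preincubated with compounds for 15 min at room temperature. Nitrocefin was then added from an 800 uM solution, and hydrolysis was followed at 480 nm.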
Numbers without * were called inactive; ? = inconclusive; . = not tested or not shown; [ ] = another dose, or the depositor's remark. Hits are enriched below; roughly 1.4% of the tested compounds scored in any of these assays. Unless noted, calls follow the shape of the dose curve; as a rule, active = well fitted curve in the direction sought with a large enough effect; inconclusive = small, poorly fitted or top-dose-only effect, or another doubt; inactive = no such curve, though single readings can be large; an effect the other way counts as inactive or inconclusive. Unless noted, % is scaled to controls: 0 for no effect and ±100 for the full control effect; potency is read from the fitted curve at half-maximal effect.

SMILES | FBPA Giardia inh | LmPK inhibitor | Tb PYK inh | RE007 growth inh | AmpC inh detg | AmpC inh no detg
C=CCN=c1scc(-c2ccco2)n1/N=C/c1ccc(O)c(O)c1O | 22µM* | -3% | ? | -19% | 2% | 4.5µM*
NC(=O)c1c(NC(=O)COC(=O)c2ccc(O)c(Cl)c2)sc2c1CCCC2 | . | . | -24% | -17% | . | 16µM*
CCc1nnc(SCc2ccc(F)cc2Cl)c2cc3sc(C)cc3n12 | . | . | -2% | . | 21% | .
CC(=O)c1ccc(-c2ccc(C(=O)Nc3nc(-c4ccccn4)cs3)o2)cc1 | . | . | 1% | 4% | . | -47%
CC(=O)Nc1cccc(/C(C)=N/NC(=S)NC(C)C)c1 | -10% | 0% | -3% | -7% | -15% | -16%
COc1ccc(/C=C/C2=CC(C)(C)NC(=S)N2)cc1 | 7% | 6% | -10% | 5% | -6% | 8.9µM*
CC(=O)c1cc(-c2ccc(F)cc2)n(CC(=O)NC2CCCCCC2)c1C | . | . | -1%[15.4 µM] | . | 7% | .
CCOC(=O)Cc1csc(NC(=O)c2ccoc2C)n1 | 1% | 14µM* | -27% | -30% | 0% | -21%
Nc1ccc(N2CCCCCC2)cc1 | 11µM* | ? | . | . | -7% | -15%
N#Cc1c(-c2cccnc2)c2c([nH]c1=S)CCCC2 | -23% | 22% | ? | 15% | -9% | -22%
Cn1c2c(c(=O)[nH]c1=O)C(c1ccc(O)cc1)C1=C(N2)c2ccccc2C1=O (stereo not drawn) | -12% | ? | -9% | -2% | 0% | 18µM*
Cc1cccc(OCc2n[nH]c(=S)n2C2CCCCC2)c1 | 4% | 18µM* | 13µM* | 1% | ? | -11%
O=C(CSc1cccc[n+]1[O-])c1cc(Cl)ccc1Cl | ? | 0% | 2% | 5µM* | 4% | -26%
Brc1ccc(C2=CC(c3cccs3)n3ncnc3N2)cc1 (stereo not drawn) | -10% | 2% | -14% | -23% | -7% | 10µM*
CCCn1c(=O)c2sccc2n2c(CCCC(=O)N3CCN(c4ccccc4)CC3)nnc12 | . | . | -1% | . | 17% | .
Cn1c(=O)c2nc3ccc(NC(=O)C(F)(F)F)cc3nc2n(C)c1=O | . | . | 4% | . | 16% | .
Cc1cccc(N=C2NC(=O)/C(=C/C=C/c3ccco3)S2)c1 | -12% | -6% | 1% | -26% | -14% | 28µM*
COc1cc(NC(=O)c2ccc(NC(=O)N3CCSc4ncccc43)cc2)cc(OC)c1 | . | . | 3%[15.4 µM] | . | 1% | .
Cc1cccc(Oc2ncnc3onc(C)c23)c1 | 0% | 0% | -7% | -12% | 0% | 0.79µM*
CCOC(=O)c1c(-c2ccc(C)cc2)csc1NC(=O)/C(C#N)=C/c1ccc(O)c(OC)c1 | -12% | 3% | -3% | 1% | -5% | 8.9µM*
O=C(/C=C/Nc1ccc(Br)cc1F)c1ccco1 | -5% | ? | -14% | ? | -12% | -12%[2.29 µM]
C/C(=N\NC(=O)c1nnn(-c2nonc2N)c1CN(C)c1ccccc1)c1ccc(O)cc1 | -17% | -3% | -2% | 0% | -1% | 25µM*
CN1/C(=C/C(=O)c2cccs2)Sc2ccccc21 | ? | ? | . | . | ? | -22%
CCC(=O)NC(=S)Nc1ccc(NC(=O)c2cccnc2)cc1 | -1% | 1% | 0% | -11% | 2% | -21%
Cc1cc(NC2=CC(=O)C(=O)c3ccccc32)no1 | . | . | -11% | -28% | . | .
O=C1C(=Cc2ccccc2Cl)CCc2ccccc21 | . | . | 32µM* | 1%[18.4 µM] | . | .

From PubChem
